In all, about 8,300 sequences were measured (“log2 fold change of degron read counts, EGFP-low vs EGFP+ sorted cells (limma voom), compound-induced degradation”: median about -1.1, highest 2% from about 3.2 on). For the sample, the highest values were picked, then their nearest neighbours and some sequences at random.
T1: CRBN, Q96SW2
T1 chain: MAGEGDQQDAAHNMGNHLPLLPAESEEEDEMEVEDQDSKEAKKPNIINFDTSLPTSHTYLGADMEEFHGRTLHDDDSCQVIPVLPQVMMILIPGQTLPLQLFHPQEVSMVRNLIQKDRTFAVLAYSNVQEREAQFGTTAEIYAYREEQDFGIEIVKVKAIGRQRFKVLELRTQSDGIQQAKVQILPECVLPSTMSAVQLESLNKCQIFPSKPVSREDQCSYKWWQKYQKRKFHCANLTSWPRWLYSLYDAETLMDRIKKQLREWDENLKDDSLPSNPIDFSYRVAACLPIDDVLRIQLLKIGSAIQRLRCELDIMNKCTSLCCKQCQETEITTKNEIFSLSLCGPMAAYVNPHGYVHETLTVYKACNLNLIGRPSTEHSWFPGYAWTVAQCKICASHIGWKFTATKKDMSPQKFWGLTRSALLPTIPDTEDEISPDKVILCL


Molecular target: T1, CRBN, Q96SW2
Assay: log2 fold change of degron read counts, EGFP-low vs EGFP+ sorted cells (limma voom), compound-induced degradation; higher = more compound-induced degradation of the degron-EGFP fusion; degrons are variants of IKZF1/3 zinc finger 2; compound dose not given here
Settings: Jurkat, 18 h
[1] = compound: compound 19 (5-tert-butyl-thalidomide)
[2] = compound: compound 22 (5-morpholino-thalidomide)
[3] = compound: compound 33 (diphenyl IMiD analogue)
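Also: pooled lentiviral library of zinc finger degron-EGFP fusions in mCherry-positive Jurkat cells, FACS-sorted after compound exposure, with degron abundance counted by next-generation sequencing.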

Sequence	log2 fold change of degron read counts [1]	log2 fold change of degron read counts [2]	log2 fold change of degron read counts [3]	log2 fold change of degron read counts (compound: thalidomide)
FSCPICGHHFTQKGNLLRHIKL [46F_47S_49P_50I_52G_53H_54H_55F_67L_, Q9UKT9]	-1.98	-2.66	-2	-1.93
FDCPICGRVFTQKGNLLRHIKL [46F_47D_49P_50I_52G_53R_54V_55F_67L_, Q9UKT9]	-0.729	-0.635	1.53	1.97
FLCNVCGAAFTQKGNLLRHIKL [46F_47L_49N_50V_52G_53A_54A_55F_67L_, Q9UKT9]	-1.6	-2.27	-0.522	-0.568
FNCEICGAAFTQKGNLLRHIKL [46F_47N_49E_50I_52G_53A_54A_55F_67L_, Q9UKT9]	3.08	1.75	0.0717	0.718
FKCEICGAAFTQKGNLLRHIKL [46F_47K_49E_50I_52G_53A_54A_55F_67L_, Q9UKT9]	2.15	-0.809	-1.83	0.606
FCCEICGAAFTQKGNLLRHIKL [46F_47C_49E_50I_52G_53A_54A_55F_67L_, Q9UKT9]	3.72	3.1	2.29	2.46
FSCEICGAAFTQKGNLLRHIKL [46F_47S_49E_50I_52G_53A_54A_55F_67L_, Q9UKT9]	3.56	2.95	2.24	2.15
FTCEICGAAFTQKGNLLRHIKL [46F_47T_49E_50I_52G_53A_54A_55F_67L_, Q9UKT9]	3.16	3.21	2.33	3.02
FACNVCGAMFTQKGNLLRHIKL [46F_47A_49N_50V_52G_53A_54M_55F_67L_, Q9UKT9]	0.511	-0.724	-0.968	-1.44
FFCDQCGAAFTQKGNLLRHIKL [46F_47F_49D_50Q_52G_53A_54A_55F_67L_, Q9UKT9]	0.0639	-0.343	-0.617	-2.46
LQCEICGFVCTQKGNLLRHIKL [46L_47Q_49E_50I_52G_53F_54V_55C_67L_, Q9UKT9]	-0.0768	1.31	1.38	3.4
LSCEICGFVCTQKGNLLRHIKL [46L_47S_49E_50I_52G_53F_54V_55C_67L_, Q9UKT9]	1.2	1.38	0.553	0.403
LKCEICGFVCTQKGNLLRHIKL [46L_47K_49E_50I_52G_53F_54V_55C_67L_, Q9UKT9]	-1.72	-2.04	-2.48	-0.691
LYCEICGFVCTQKGNLLRHIKL [46L_47Y_49E_50I_52G_53F_54V_55C_67L_, Q9UKT9]	3.3	3.29	2.43	0.954
LACEICGFVCTQKGNLLRHIKL [46L_47A_49E_50I_52G_53F_54V_55C_67L_, Q9UKT9]	2.04	1.25	-0.215	-0.0645
LFCEICGFVCTQKGNLLRHIKL [46L_47F_49E_50I_52G_53F_54V_55C_67L_, Q9UKT9]	3.27	3.45	1.38	1.31
LCCEICGFVCTQKGNLLRHIKL [46L_47C_49E_50I_52G_53F_54V_55C_67L_, Q9UKT9]	0.511	0.955	1.53	1.13
LWCEICGFVCTQKGNLLRHIKL [46L_47W_49E_50I_52G_53F_54V_55C_67L_, Q9UKT9]	2.88	3.17	2.26	0.659
LLCEICGFVCTQKGNLLRHIKL [46L_47L_49E_50I_52G_53F_54V_55C_67L_, Q9UKT9]	-0.934	-1.38	0.0357	1.04
